From PubChem
In the library only some 21% were active in any assay of this set; here they are far more common.
ClpP mod: qHTS Assay for Activators of ClpP. AID 651965, 2013. Potency, µM (top dose mostly 57.5 µM). ATP-dependent Clp protease proteolytic subunit (Bacillus subtilis (strain 168)), P80244. purified B. subtilis ClpP, FRET peptide cleavage, 20 min. hit rate 1.9% among 340,000; active = well fitted falling curve with a large enough effect; inconclusive = small, poorly fitted or top-dose-only effect; inactive = no such curve, though single readings can be large or run the other way; also: the source files actives as falling curves though it sought activators and does not explain the sign; nearly all actives have a fitted effect of over 65% in size
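FRET quenching reversal measured ClpP activation: 10 microg/mL B. subtilis ClpP at pH 8 with the FRET-FV decapeptide, read at 430 nm after 320 nm excitation. The 20-min minus 0-min signal was scaled between DMSO/no-enzyme wells and ADEP (5.8 microM final).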
DRD3 agonist: qHTS of D3 Dopamine Receptor Agonist: qHTS | D3R DiscoveRx beta-arrestin cells, luminescence, 90 min | D(3) dopamine receptor (Homo sapiens), P35462 | max activation, % | hit rate 0.58% among 410,000; in the data active = max activation above about 30%
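Cells at 1500/well, incubated overnight, then treated with pinned compounds (dopamine as control) for 90 min at 37 degrees C. DiscoveRx reagent added for 30 - 60 minutes at room temperature; luminescence read.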
DT40 TDP1 no CPT: qHTS for Inhibitors of human tyrosyl-DNA phosphodiesterase 1 (TDP1): qHTS in cells in absence of CPT; DT40 Tdp1-/- hTDP1 cells, no CPT, ATP luminescence, 48 h; Potency, µM (highest dose often 46.2 µM), most hits filed as inhibitors; hit rate 15% among 420,000; also: nearly all actives have a fitted effect of over 55% in size
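Chicken DT40 Tdp1-/- cells stably complemented with human TDP1 were seeded at 400 cells/well with DMSO in place of 20 nM camptothecin. After compound pinning, cells grew at least 48 hr at 37 °C; viability read by CellTiter-Glo luminescence.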
IL-1B inflam inh: qHTS for Inhibitors of Inflammasome Signaling: IL-1-beta AlphaLISA Primary Screen; THP-1 LPS/ATP IL-1B secretion, AlphaLISA, 16 h; stronger effect = lower value; activity change, % at 57.5 µM; hit rate 4.7% among 360,000; AID 743279, 2014; in the data active = activity change below about -50%; inconclusive = mostly about -30% to -49%
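THP-1 cells pretreated 1 hr with compounds (up to 57.5 uM final), then stimulated with LPS (250 ng/mL final) plus ATP (1.25 mM final); secreted IL-1B measured by AlphaLISA after 16 hr, decreased signal indicating inhibition.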
D3 antag: qHTS of D3 Dopamine Receptor Antagonist: qHTS; D3R cells, DiscoveRx beta-arrestin luminescence, antagonist mode; stronger effect = lower value; max response, negative = inhibition, %; D(3) dopamine receptor (Homo sapiens), P35462; hit rate 2.5% among 360,000; in the data active = max response below about -50%; inconclusive = no clear call, values can overlap the other calls
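Cells expressing the human receptor were seeded at 1500 cells/well, incubated overnight at 37 degrees C in 5% CO2, then exposed to library compounds with dopamine controls for 90 minutes at 37 degrees C before luminescent detection.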
DT40 TDP1 CPT: qHTS for Inhibitors of human tyrosyl-DNA phosphodiesterase 1 (TDP1): qHTS in cells in presence of CPT; chicken DT40 Tdp1-/-;hTDP1 cells + 20 nM CPT, ATP luminescence, 48 h; Potency, µM (titrated, usually from 46.2 µM), usual class: inhibitors; hit rate 12% among 420,000; also: nearly all actives have a fitted effect of over 55% in size
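Chicken DT40 Tdp1-/- cells complemented with human TDP1, 400 cells/well, exposed to compounds plus 20 nM camptothecin for at least 48 h at 37 C; viability read as ATP content by CellTiter-Glo luminescence.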
Each line names hits and unclear results; the compound was inactive in the other large screens. Unless noted, calls follow the shape of the dose curve; as a rule, active = well fitted inhibition curve with a large enough effect; inconclusive = small, poorly fitted or top-dose-only effect; inactive = flat fitted curve, though single readings scatter.

N#Cc1ccc(C(=O)NCC2CCCCC2)cc1	none
COc1ccc(N(C(=O)COc2c(C)cccc2C)S(=O)(=O)c2ccc(Cl)cc2)cc1	DT40 TDP1 no CPT inconclusive, DT40 TDP1 CPT 23.1µM (no result: IL-1B inflam inh, D3 antag)
Nc1ccccc1NC(=O)NC(=O)c1ccccc1	DT40 TDP1 CPT inconclusive
Cc1ccc(C(=O)NC(C#N)=C(Cl)Cl)cc1	DT40 TDP1 no CPT 2.3µM, IL-1B inflam inh -103, D3 antag -61, DT40 TDP1 CPT inconclusive (no result: ClpP mod)
C#CCOc1ccc(-c2nnc(Nc3cccc(C)c3)c3ccccc23)cc1	DT40 TDP1 no CPT inconclusive, DT40 TDP1 CPT inconclusive (no result: IL-1B inflam inh, D3 antag)
O=C(OCCc1ccccn1)c1cccc([N+](=O)[O-])c1	none (no result: ClpP mod)
COc1cnn(-c2ccccc2)c(=O)c1SCc1ccc(Cl)c(Cl)c1	DT40 TDP1 no CPT inconclusive, IL-1B inflam inh inconclusive
COc1ccccc1C(=O)Nc1cccc(SC)c1	none
COc1cc2c(cc1OC)C(NNC(=O)c1ccc(Br)o1)=NC(C)(C)C2	DT40 TDP1 no CPT inconclusive, DT40 TDP1 CPT 21µM
CN(C)c1ccc(/C=C/c2ccnc3ccc(Cl)cc23)cc1	DT40 TDP1 no CPT 13µM, DT40 TDP1 CPT inconclusive (no result: DRD3 agonist, IL-1B inflam inh, D3 antag)
CCOC(=O)C1=C[C@@H](C(C)(C)C)N(S(=O)(=O)c2ccc(C)cc2)[C@H]1c1ccc(C)cc1	DT40 TDP1 no CPT 12µM, DT40 TDP1 CPT 13µM
COC(=O)NCC(c1cccnc1)N1CCN(c2ccc(F)cc2)CC1 (centres undefined)	none (no result: IL-1B inflam inh, D3 antag)
CCCC1NC(=O)c2cccnc2-n2c1nc1ccc(Cl)cc1c2=O (centres undefined)	none
Cc1ccc(C(=O)NC(=C(Cl)Cl)S(=O)(=O)c2ccccc2)cc1	DT40 TDP1 no CPT 21µM, IL-1B inflam inh -95, DT40 TDP1 CPT inconclusive
CN(C)S(=O)(=O)c1cccc(C(=O)Nc2cc(Cl)cc(Cl)c2)c1	DT40 TDP1 no CPT 18µM, IL-1B inflam inh inconclusive, DT40 TDP1 CPT inconclusive
Cc1cc(Br)ccc1NC(=O)CSc1nnc(CN2CCOCC2)n1C	none (no result: ClpP mod)
c1ccc(OCCNc2ccn3nc(-c4ccccc4)cc3n2)cc1	DT40 TDP1 no CPT inconclusive, DT40 TDP1 CPT inconclusive
O=C1OCC2=C1C(c1ccc(F)cc1)c1cc3c(cc1N2)OCO3 (centres undefined)	DT40 TDP1 no CPT 0.033µM, DT40 TDP1 CPT 0.16µM (no result: ClpP mod)
S=C(NCC1CCCO1)Nc1ccc(Cl)cc1 (centres undefined)	none
CCc1ccccc1NC(=O)Cn1c(=O)n(Cc2ccc3c(c2)OCO3)c(=O)c2ccc(C(=O)NC3CCCCC3)cc21	DT40 TDP1 no CPT inconclusive, DT40 TDP1 CPT 1.8µM (no result: IL-1B inflam inh, D3 antag)
Cc1ccc(C)c(-c2csc(NC(=O)c3c(C)noc3C)n2)c1	DT40 TDP1 no CPT inconclusive, DT40 TDP1 CPT inconclusive
COc1cnc(-c2ccccn2)nc1Sc1ccc(F)cc1	DT40 TDP1 no CPT 0.52µM, DT40 TDP1 CPT 0.58µM (no result: ClpP mod)
Cc1cc(Br)ccc1NC(=O)CN1C(=O)C2C3CC(c4ccccc4)C(C3)C2C1=O (centres undefined)	DT40 TDP1 no CPT 16.4µM, IL-1B inflam inh inconclusive, DT40 TDP1 CPT inconclusive
CCOC(=O)C1=CCN(S(=O)(=O)c2ccccc2C(=O)OC)C1c1ccc(Cl)cc1 (centres undefined)	DT40 TDP1 no CPT 18µM, DT40 TDP1 CPT 21µM
CCCNC(=O)C(Cc1cccc(Cl)c1)NC(=O)c1ccccc1 (centres undefined)	DT40 TDP1 CPT inconclusive
CC(C)(C)C(=O)CSc1nc2c(c(-c3cccs3)c1C#N)CCC2	DT40 TDP1 no CPT 23.1µM, DT40 TDP1 CPT inconclusive
COC(=O)c1ccccc1NC(=S)NC(=O)c1ccccc1C	DT40 TDP1 CPT 23µM
CC1(C)CC2CC(C)(CN2C(=O)COC(=O)c2cccnc2Cl)C1 (centres undefined)	none
Cc1ccc(CNC(=O)CNC(=S)N(Cc2ccccc2)Cc2ccccc2F)cc1	DT40 TDP1 no CPT inconclusive, IL-1B inflam inh -69 (no result: ClpP mod)
COc1ccc(C)cc1NC(=O)Cn1nc(N2CCN(c3ccccc3OC)CC2)ccc1=O	DT40 TDP1 no CPT inconclusive, DT40 TDP1 CPT inconclusive (no result: IL-1B inflam inh, D3 antag)
CN1c2ccc(Cl)cc2-c2nc(SCC(=O)NCc3ccc(F)cc3)ncc2S1(=O)=O	none (no result: IL-1B inflam inh, D3 antag)
COc1cc(Cl)c(C)cc1NC(=S)NN	DT40 TDP1 no CPT 18µM, DT40 TDP1 CPT inconclusive (no result: ClpP mod)
Cc1ccc(-n2nnnc2SC(C)C(=O)NCC(=O)Nc2ccc(F)c(F)c2F)c(C)c1 (centres undefined)	DT40 TDP1 no CPT 15µM, IL-1B inflam inh inconclusive, DT40 TDP1 CPT 18µM
CN(C)c1ncc2nc(-c3cc(F)cc(F)c3)c(=O)n(C)c2n1	none (no result: ClpP mod, DRD3 agonist, IL-1B inflam inh, D3 antag)
COc1ccc(C(=O)CN2CC(C)SC2=Nc2ccc(Cl)cc2)cc1 (centres undefined)	DT40 TDP1 no CPT 23µM, DT40 TDP1 CPT inconclusive
OCc1c[nH]c(=S)n1CCOc1cccc(C(F)(F)F)c1	DT40 TDP1 no CPT inconclusive
Cc1onc(-c2ccccc2)c1C(=O)N1CCN(C(=O)c2ccco2)CC1	D3 antag -124.7
Cc1onc(-c2ccccc2)c1C(=O)N1CCCN(C(=O)c2c(-c3ccccc3)noc2C)CC1	none
O=C(NCCc1ccc(F)cc1)Nc1ccccc1Cl	IL-1B inflam inh inconclusive
Cc1ccc(NC(=O)CCn2c(=O)c3cccn3c3ccccc32)c(C)c1	DT40 TDP1 no CPT 21µM, DT40 TDP1 CPT inconclusive
C/C=C/c1ccc(OCCOc2cc(C=O)ccc2OC)c(OC)c1	DT40 TDP1 no CPT 26µM, DT40 TDP1 CPT inconclusive
CC(C)c1ccc(NC(=O)c2cc3c(s2)-c2ccccc2SC3)cc1	DT40 TDP1 no CPT inconclusive, DT40 TDP1 CPT 18µM (no result: IL-1B inflam inh, D3 antag)
O=C(CCCn1c(=O)c2ccccc2n(Cc2cccc(Cl)c2)c1=O)NCCc1ccc(Cl)cc1	DT40 TDP1 no CPT 18µM, DT40 TDP1 CPT inconclusive (no result: IL-1B inflam inh, D3 antag)
